The results in this text go back to PubChem BioAssay AID504385 (National Center for Advancing Translational Sciences (NCATS), 2011).

The source made the active and inactive calls. No rule for the calls is given here.

Lutropin-choriogonadotropic hormone receptor (Homo sapiens), sequence (P22888 whole entry, looked up): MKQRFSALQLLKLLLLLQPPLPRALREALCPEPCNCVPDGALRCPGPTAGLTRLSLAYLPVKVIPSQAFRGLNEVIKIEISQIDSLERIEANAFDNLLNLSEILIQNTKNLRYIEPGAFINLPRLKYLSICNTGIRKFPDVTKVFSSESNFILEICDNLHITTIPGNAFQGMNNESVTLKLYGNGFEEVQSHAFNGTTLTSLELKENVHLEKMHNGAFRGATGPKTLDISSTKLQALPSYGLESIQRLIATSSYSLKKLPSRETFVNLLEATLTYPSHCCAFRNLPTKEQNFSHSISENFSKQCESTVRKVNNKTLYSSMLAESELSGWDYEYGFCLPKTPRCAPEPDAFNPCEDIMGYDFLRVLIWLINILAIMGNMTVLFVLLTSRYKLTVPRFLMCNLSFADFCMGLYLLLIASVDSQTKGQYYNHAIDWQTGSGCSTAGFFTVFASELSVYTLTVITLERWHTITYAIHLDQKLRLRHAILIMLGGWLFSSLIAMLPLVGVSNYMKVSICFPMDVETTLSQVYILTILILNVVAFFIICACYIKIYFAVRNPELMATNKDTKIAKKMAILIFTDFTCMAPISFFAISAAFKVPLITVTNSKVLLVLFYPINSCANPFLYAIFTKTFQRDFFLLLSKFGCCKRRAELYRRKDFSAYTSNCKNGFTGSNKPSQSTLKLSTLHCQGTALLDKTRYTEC

The target in this test is Lutropin-choriogonadotropic hormone receptor (Homo sapiens) (UniProt P22888). The test is described as follows: Counterscreen for antagonists of the thyroid stimulating hormone receptor: ELISA activity in a Luteinizing Hormone Receptor cell line. The conditions noted are these: HEK293 LHR cells, LH-induced cAMP ELISA. From the text:
TSH is an alpha/beta heterodimeric glycoprotein hormone secreted from the anterior pituitary gland which belongs to the glycoprotein hormone family. The actions of TSH are mediated by a seven-transmembrane receptor, which upon TSH binding couples preferentially to the G-alpha (s) protein (Gs), resulting in activation of adenylate cyclase and increase in cyclic adenosine 3', 5' monophosphate (cAMP). The TSH receptor (THSR) is mainly expressed in thyroid follicular cells and regulates their growth and function. This cell based assay was conducted on a TSHR transfected HEK 293 cell line, measuring cAMP stimulation using antibody-based Homogeneous Time Resolved Fluorescence (HTRF). Our goal is to identify small molecules that will inhibit (antagonize) the thyroid-stimulating hormone receptor (TSHR), a member of the 7 transmembrane-spanning receptor (7TMR) family of cell surface receptors. TSHR-mediated hyperthyroidism is important in thyroid pathology. The development of small molecule antagonists of TSHR may lead to therapeutic approaches for TSHR-mediated hyperthyroidism caused by constitutively activating mutations or stimulating auto-antibodies associated with Graves' disease. Graves' disease is the leading cause of hyperthyroidism and is caused by autoantibodies that stimulate TSHR (TsAbs) causing thyroid growth and unregulated overproduction of thyroid hormones and existing treatments have liabilities (agranulocytosis). In addition, TSHRs are known to be expressed in multiple extrathyroidal tissues including bone, brain, kidney, testis, fat and cells of the immune system but the role of the TSHR in these tissues is not clear. Therefore, TSHR antagonists/inverse agonists could be used as probes of extrathyroidal TSHR function. Finally, TSHR inverse agonists, which are a subclass of antagonists that inhibit agonist-independent (or basal or constitutive) TSHR signaling, could be used to inhibit TSH-independent signaling in patients with recurrent or metastatic thyroid cancer who are receiving thyroid hormone to suppress TSH. In order to confirm specificity of the compounds to the TSHR, a confirmatory assay was conducted on a similar family member, the Luteinizing Hormone Receptor, transfected into a HEK 293 cell line, using an orthogonal detection technology to measure cAMP stimulation: an ELISA based cAMP competition assay using cAMP-Screen Direct System (Applied Biosystems, Foster City, CA)/
Transiently transfected HEK-EM 293 cells or cells stably expressing LHR were seeded into 96-well plates at a density of 7 x10^4 cells per well in DMEM containing 10% FBS. Cells were cultured for 24 h before incubation for 20 min in HBSS/10 mM HEPES (pH 7.4). To determine the effect of the compound on LH induced LHR activity, cells were incubated for 20 min with the compound in HBSS/HEPES without IBMX and subsequently for 40 min with bovine LH (Sigma) and the compound in HBSS/HEPES supplemented with 1 mM IBMX at 37 C. The levels of cAMP in cells incubated in HBSS/HEPES without IBMX were subtracted in all experiments. After aspiration of the incubation medium, cells were lysed using lysis buffer of the cAMP-Screen Direct system (Applied Biosystems, Foster City, CA). The cAMP content of the cell lysate was determined using the method described in the manufacturer's protocol. The chemiluminescence signal was measured in a VICTOR3 V 1420 multilabel counter (PerkinElmer, Norwalk, CT). The potency (IC50) of the ligands were obtained from dose-response curves by data analysis with GraphPad Prism 4 for Windows.
For the compound `Cc1cccc(C)c1OCc1cccc(C2Nc3ccccc3C(=O)N2Cc2ccco2)c1` (configuration not stated), the result was inactive.
On the same count and under the same terms, as for `COc1ccc(C2Nc3ccccc3C(=O)N2Cc2ccco2)cc1COc1c(C)cc(NC(C)=O)cc1C` (configuration not stated), the entry is “inactive”.
On the same count and under the same terms, under `COc1ccc(C2Nc3ccccc3C(=O)N2Cc2ccc(C)o2)cc1COc1c(C)cccc1C` (configuration not stated) stands “inactive”; under `CCc1cccc(CC)c1OCc1cc(C2Nc3ccccc3C(=O)N2Cc2ccco2)ccc1OC` (configuration not stated), “inactive”.
Same read-out and setting: as for `COc1ccc(C2Nc3ccccc3C(=O)N2Cc2ccco2)cc1CSc1c(C)cccc1C` (configuration not stated), the entry is “inactive”.
Take `COc1ccc(C2Nc3ccccc3C(=O)N2Cc2ccco2)cc1COc1c(C)cccc1C` (configuration not stated): the IC50 is 480 nM (active).
`COc1ccc(C2Nc3ccccc3C(=O)N2Cc2cccnc2)cc1COc1c(C)cccc1C` (configuration not stated): the compound was classed as inactive.
